HCV inh – blocks hepatitis C virus; Huh7.5.1 HCVcc-Cre infection, luciferase reporter, 44 h; actives 3.4% (n = 340,000); Potency, µM (titrated, usually from 41.8 µM), most hits filed as inhibitors
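After 44 h co-culture of compound, cells and HCVcc-Cre (~0.5 moi), substrate is added for 15 min at room temperature and luciferase measured over 15 sec. Cells were seeded at 1,000/well and pre-cultured 4 h.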
FMDV antiviral – blocks foot and mouth disease virus; FMDV antiviral cell-based qHTS; Potency, µM (doses to about 57.9 µM), actives largely listed as inhibitors; actives 1.2% (n = 410,000); AID 1159524; calls by dose curve; tested in HEK293T cells; further: read-out not given here; nearly all actives have a fitted effect of over 45% in size
HCMV inh – blocks human cytomegalovirus replication; HFF cells, HCMV-luciferase reporter, 72 h; hits give low values; activity change, negative = inhibition, % at 57.5 µM; actives 4.5% (n = 410,000); in the data active means activity change below about -60%; inconclusive means no clear call, values can overlap the other calls; inactive means above about -39%
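Steps: HFFs plated, 16 h 37C; compounds added; HCMV-luciferase added to MOI 1 PFU/cell; 72 h 37C; OneGlo reagent, 5 min room temperature; luminescence read, normalized to controls.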
MARV entry inh – inhibitors of Marburg virus binding or cell entry | actives 1.8% (n = 300,000) | Marburg virus pseudotyped entry inhibition, cell reporter | Potency, µM (top dose mostly 37.8 µM), hits mostly inhibitors; calls by dose curve; tested in HEK293 cells
FBPA Giardia inh – Giardia lamblia aldolase inhibition | actives 0.71% (n = 290,000) | Potency, µM (doses to about 59.6 µM), actives largely listed as inhibitors | purified Giardia FBPA; further: nearly all actives have a fitted effect of over 55% in size
Target sequence (A8B2U2 whole entry, looked up): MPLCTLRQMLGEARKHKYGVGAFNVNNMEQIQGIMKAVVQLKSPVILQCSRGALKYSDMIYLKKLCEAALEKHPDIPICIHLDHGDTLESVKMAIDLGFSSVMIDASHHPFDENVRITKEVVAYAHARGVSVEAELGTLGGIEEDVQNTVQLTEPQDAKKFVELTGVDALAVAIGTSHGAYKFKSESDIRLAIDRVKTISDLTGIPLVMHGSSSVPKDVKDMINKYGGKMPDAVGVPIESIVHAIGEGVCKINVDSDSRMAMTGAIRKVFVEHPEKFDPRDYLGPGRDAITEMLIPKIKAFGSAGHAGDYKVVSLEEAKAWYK
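40 nM FBPA preincubated 10 min at RT with compound (up to 57.5 uM final), then substrate plus GAPDH/TPI/NAD/arsenate coupling and diaphorase/resazurin added. Fluorescence read after 20 min at RT, 525/598 nm.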
LASV entry inh – Lassa virus entry inhibition | Lassa virus pseudotype entry inhibition, cell reporter | Potency, µM (top dose mostly 37.9 µM), most hits filed as inhibitors | actives 1.2% (n = 300,000) | AID 540256; calls by dose curve; tested in HEK293 cells; further: nearly all actives have a fitted effect of over 50% in size
A number is an active result; i = inactive; ? = inconclusive; nt = no result given. Shown are actives, neighbours in structure and some others; about 8.3% of the full set was active somewhere. Unless noted, the call rests on the fitted dose curve; in most records, active means well fitted curve in the direction sought with a large enough effect; inconclusive means small, poorly fitted or top-dose-only effect, or another doubt; inactive means no such curve, though single readings can be large; an effect the other way counts as inactive or inconclusive.

SMILES	HCV inh	FMDV antiviral	HCMV inh	MARV entry inh	FBPA Giardia inh	LASV entry inh
COc1ccc(Br)cc1CNC(=O)c1cnc2sc(N3CCC(C)CC3)nn2c1=O	nt	?	i	nt	nt	?
NC(N)=NCCC[C@H](NC(=O)CC1(CC(=O)N2CCN(C3c4ccccc4NC(=O)c4ccccc43)CC2)CCCC1)C(=O)NCCn1c(=O)n(-c2ccccc2)n(-c2ccccc2)c1=O (some centres undefined)	nt	nt	nt	nt	i	nt
CCOc1ccccc1CNC(=O)CCc1cn(C)c2ccccc12	?	i	i	6.3µM	i	i
Cc1nn(-c2ccc(Cl)cc2)c(=O)c2ccccc12	i	i	i	i	i	?
CCCn1c(N)c(C(=O)CN(C)CC(=O)Nc2ccccc2CC)c(=O)[nH]c1=O	i	i	-103.3	nt	nt	nt
Cc1ccc(Cl)cc1N1CCN(C(=O)C2CCN(S(C)(=O)=O)CC2)CC1	i	?	-64	?	i	i
COc1ccccc1-c1ccnc(-n2ncc(C(=O)N3CCCCC3c3cccnc3)c2C)n1 (centres undefined)	nt	i	nt	nt	nt	nt
COc1ccc(CNn2c(C)nc3ccccc3c2=O)cc1	i	nt	i	?	i	i
C=CCn1c(-c2cccc(OC)c2OC)n[nH]c1=S	?	?	-69.6	?	?	i
Cc1cccc2nc(CNC(=O)CN3Cc4ccccc4OC(c4ccccc4F)C3)cn12 (centres undefined)	nt	i	nt	nt	nt	nt
Cc1ccc2nc(SCC(=O)NCC3Cc4cc(-c5ncccc5C)ccc4O3)[nH]c2c1 (centres undefined)	nt	i	nt	nt	nt	nt
Fc1ccccc1Cn1c2[n+](c3ccc(C(F)(F)F)cc31)CCCCC2	i	i	-68	i	i	i
CN(Cc1ccccc1)C(=O)c1ccc(Nc2nc(C(N)Cc3ccccc3)cs2)nc1 (centres undefined)	nt	i	i	nt	nt	nt
CCc1nc(NCc2ccccn2)c2oc3ccccc3c2n1	?	16µM	-63	?	i	i
COc1ccc(-c2nc(C)c(CCNC(=O)c3ccc(F)c(F)c3)s2)cc1	nt	i	i	nt	nt	i
O=C(CNc1cccc(S(=O)(=O)N2CCCC2)c1)Nc1ccc(C(F)(F)F)cc1	10µM	i	-69	?	nt	?
CC1CCCN(c2ccc([N+](=O)[O-])cc2C(=O)c2ccccc2)C1 (centres undefined)	i	?	-73.6	?	i	?
COc1ccncc1-c1csc(C(O)c2ccccc2)n1 (centres undefined)	nt	i	-69	nt	nt	nt
Cc1cccc(CNC(=O)c2sc(=O)n(Cc3ccc(S(C)(=O)=O)cc3)c2C)c1	nt	i	-69	nt	nt	nt
CCCNC(=O)C1=CC(c2ccc3c(c2)OCO3)=NS(=O)(=O)N1C	nt	i	i	?	nt	i
COC(=O)c1ccc(CN2CCC(CO)(Cc3ccccc3Cl)CC2)cc1	i	i	i	?	i	i
CCOc1ccccc1CNC(=O)CCC(=O)N1CCSc2ccccc21	nt	i	-75	nt	nt	i
COc1cc(C(O)c2nc(-c3cc4ccccc4o3)cs2)ccc1F (centres undefined)	nt	i	-77	nt	nt	nt
CC(=O)c1cccc(N(C(=O)CNC(=O)c2ccco2)C(C(=O)NC2CCCC2)c2ccco2)c1 (centres undefined)	i	i	i	i	i	?
CC(=O)[C@]1(O)CCC2C3C=C(Cl)C4=CC(=O)C5CC5[C@@]4(C)C3CC[C@]21C (some centres undefined)	nt	nt	nt	nt	i	nt
SMILES	HCV inh	FMDV antiviral	HCMV inh	MARV entry inh	FBPA Giardia inh	LASV entry inh
Cc1nc(N2CCN(S(=O)(=O)c3ccc(F)cc3)CC2)c2c(-c3cccs3)csc2n1	?	?	-66	?	i	?
CC(C)N1CCc2c(sc(NC(=O)c3ccc(S(=O)(=O)N4CCOCC4)cc3)c2C#N)C1	?	i	nt	i	i	nt
CCCCn1nnnc1C(Nc1ccccc1C(C)=O)C1CC1 (centres undefined)	nt	nt	i	nt	nt	nt
CN(Cc1ccccc1)C(=O)c1ccc(Nc2nc(C(N)Cc3ccc(C(F)(F)F)cc3)cs2)nc1 (centres undefined)	nt	i	-98.1	nt	nt	nt
OCc1c(OCc2cccc(F)c2)ccc2ccccc12	i	i	i	nt	i	nt
CCCCc1ccc(NC(=S)Nc2ccc(Cl)c(S(=O)(=O)N(C)C)c2)cc1	?	i	-62.9	?	i	?
C#CCOCCOCCOCCNc1nc(N2CCN(C(=O)CCCCCCCCCCNC(=O)Cn3cc(C[C@@H](C)O)nn3)CC2)nc(N2CCN(C(=O)CCCCCCCCCCNC(=O)[C@@H](CCC(=O)O)n3cc(CCCCCN)nn3)CC2)n1	i	i	i	nt	nt	nt
CN(C(=O)c1ccccc1)c1nc2ccccc2s1	i	i	i	8.91µM	i	?
C/C(=N/NC(=O)CCc1ccccc1)c1ccc2c(c1)OCO2	i	i	i	?	i	?
NCCCC[C@H](N)C(=O)N[C@@H](CCCN=C(N)N)C(=O)N1CCC[C@H]1C(=O)N1CCC[C@H]1C(=O)NCC(=O)N[C@@H](Cc1ccccc1)C(=O)N[C@@H](CO)C(=O)N1CCC[C@H]1C(=O)N[C@@H](Cc1ccccc1)C(=O)O	nt	nt	nt	nt	i	nt
CC(=O)N1CCC2(CC1)CN(Cc1ccc(C#N)cc1)C2	nt	i	nt	nt	i	nt
COc1ccc(C(C(=O)NC2CCCC2)N(C(=O)c2snc(-c3ccc(F)cc3)c2N)c2ccccc2)cc1 (centres undefined)	i	i	i	i	i	i
CC(C)NC(=O)N1CC2(CCN(C(=O)c3ccncc3)CC2)C1	nt	i	nt	nt	i	nt
Cc1ccc2nc(Nc3nc(C)cc(-c4ccccc4)n3)[nH]c(=O)c2c1	?	i	?	?	i	?
N#Cc1cc(-c2ccccc2)[nH]c1-c1nccc2ccccc12	?	28µM	?	nt	i	nt
COc1ccc(OC)c(CCNC(=O)c2c(C)nn(-c3ccc(F)cc3)c2-n2cccc2)c1	nt	?	i	nt	nt	?
CSc1ccc(Cn2c(C)c(C(=O)NCc3cccc(C)c3)sc2=O)cc1	nt	i	-67	nt	nt	nt
COc1ccccc1CN1C(=O)CN(C2CCCCCC2)C(=O)C1c1ccc(C)cc1 (centres undefined)	nt	i	?	nt	nt	?
CNC(=O)c1cc(Oc2ccc(NC(=O)Nc3ccc(Cl)c(C(F)(F)F)c3)cc2)ccn1	11µM	20µM	-100	nt	nt	nt
CC(=O)c1ccc(NC(=O)CCC(=O)N2CC(C)Oc3ccc(C)cc32)cc1 (centres undefined)	10µM	i	i	i	nt	?
COc1ccc(/C=N/n2cnnc2SCc2ccc(OC)cc2)cc1	i	i	i	i	i	2.51µM
Cc1cc(Cl)c(S(=O)(=O)N2CCCCCC2)cc1OCC(=O)NC1CCCCC1	i	i	?	i	i	i
Cc1sc2nc(CN3CCCC3)nc(N3CCN(S(=O)(=O)c4ccccc4)CC3)c2c1C	i	i	i	nt	nt	nt
CC(=O)N1c2ccccc2CC1C(=O)NCc1cccc(Cl)c1 (centres undefined)	nt	i	i	?	nt	?
Cc1ccc(Cl)cc1NC(=S)NCCCSC1CCCCC1	10µM	?	i	?	i	?
SMILES	HCV inh	FMDV antiviral	HCMV inh	MARV entry inh	FBPA Giardia inh	LASV entry inh
CCN1C2=C(C=C/C1=C1\C(=O)N(C)C(=S)N1C1CCCCC1)CCCC2	nt	nt	nt	i	nt	nt
Cn1c(SCc2nc3ccccc3c(=O)[nH]2)nc2ccccc21	i	i	i	i	i	?
C/C(=N\NC(=O)c1ccc(NS(=O)(=O)c2cccs2)cc1)c1cccs1	i	i	-83	i	i	i
CC1(C)CC(=O)C(CS(=O)(=O)c2ccccc2)=C(Cl)C1	i	i	-68.0	nt	nt	nt
COc1cccc(NC(=O)C2=COC3=NC(=O)N(Cc4ccccc4)CCN23)c1	nt	nt	i	nt	nt	nt
O=C(O)c1ccccc1C(=O)N1CCc2c([nH]c3ccccc23)C1C(F)(F)F (centres undefined)	i	i	i	i	i	i
CCOc1ccc(N2C(=O)c3n[nH]c(-c4cccs4)c3C2c2cccc(F)c2)cc1 (centres undefined)	nt	?	i	?	nt	?

Assay outcomes deposited in PubChem BioAssay by National Center for Advancing Translational Sciences (NCATS).
